# The panel holds about 83,000 compounds, 20% with a hit somewhere; the sample as a whole holds those more often.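 In brief: 96-well plates, 48 h treatment, single concentration, percent growth endpoint.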 A number with no mark means an inactive call. Activity calls are given as the source filed them.
# Tested on: CCRF-CEM leukemia
# Assay: NCI-60 one-dose screen, 48 h (100 = growth as untreated, 0 = no growth, -100 = all killed)
# Settings: 10 µM unless noted
# Protocol: Growth inhibition of the CCRF-CEM human tumor cell line is measured as a screen for anti-cancer activity. Cells are grown in 96 well plates and exposed to the test compound for 48 hours. Compounds are tested at a single concentration, which is 10^-5 M for most compounds. The reported endpoint is percent growth (GI% or GIPRCNT), where numbers from 0 - 100% represent growth inhibition, and numbers from -100% - 0 represent cell death. For example, a value of 40 represents 60% growth inhibition. A value of 0 means no net growth occurred over the course of the experiment. A value of -40 indicates 40% of cells at the beginning of the experiment died by the end of the experiment. A value of -100 means all cells are dead at the end of the experiment.
# NCI-60 Human Tumor Cell Lines Screen was performed using the standard one-dose NCI protocol, which is described in more detail at https://dtp.cancer.gov/discovery_development/nci-60/default.htm.
# Compounds with GIPRCNT values below 10 were considered active. Activity score was based on GIPRCNT using the following formula: […]
# Score is 0 for GIPRCNT values of 100 or above, 50 for GIPRCNT values of 0, and 100 for GIPRCNT values of -100.
row,SMILES,growth
1,CN(C)c1ccc(/C=C2\C=C(c3nc4ccccc4s3)OC2=O)cc1,99%
2,CC(C)(C)c1ccc(S(=O)(=O)Oc2ccc(-c3sc4cc(OS(=O)(=O)c5ccc(C(C)(C)C)cc5)ccc4c3C(=O)c3ccc(OCCN4CCCCC4)cc3)cc2)cc1,93.4%
3,Cc1[nH]c(C(=O)Nc2ccccc2OC2CCN(CCN3CCOCC3)CC2)c(Cl)c1Cl,89.4%
4,O=C1CCC(C(=O)N/N=C/c2cc(F)ccc2F)N1 (stereo not given),103%
5,CNC(=O)Nc1ccc(-c2ccc3ncnc(Nc4cccc(Cl)c4)c3c2)cc1,44.5%
6,O=C1C=C(SCCO)C(=O)c2ccccc21,-14.4% (active)
7,O=C(C[C@]1(O)C(=O)Nc2ccc(Br)cc21)c1ccco1,104%
8,COc1ccc(/C=C/C(c2cc(OC)c(OC)c(OC)c2)n2cncn2)cc1O (stereo not given),6.31% (active)
9,COC(=O)c1sccc1-c1cc(O)c(C(=O)Nc2ccccc2)s1,101%
10,COC(=O)c1c2c(c[n+]([O-])c1C)C(=O)C=C(NCc1ccccc1)C2=O,0.673% (active)
11,COc1cccc(-c2cn3nc(-c4cn(C)c5ccccc45)sc3n2)c1,92%
12,O=C(Cn1nc(-c2cccc3ccccc23)ccc1=O)NCc1cccc(Cl)c1,43.9% [50 µM]
13,O=C(/C=C/c1ccco1)Nc1ncc(Cc2cc(Cl)ccc2Cl)s1,17.3%
14,Cc1ccc(S(=O)(=O)c2nc(-c3ccccc3)oc2SCC(N)=O)cc1,102%
15,O=C(N/N=C/c1ccc(Cl)cc1)c1ccc(NC(=O)c2ccccn2)cc1,91%
16,CCOC(=O)c1[nH]cc2c1CCc1sc(Nc3ccccn3)nc1-2,-2.37% (active)
17,Clc1ccc(-c2cc(-c3ccccc3)nc(N3CCN(CCCNc4ccnc5cc(Cl)ccc45)CC3)n2)cc1,2.6% (active)
18,COc1ccc(C2CC(c3ccccc3)=NN2C(=O)c2cc(OC)c(OC)c(OC)c2)cc1O (stereo not given),17.9%
19,COc1ccc(-c2nc3c(c(-c4ccc(Cl)cc4)nn3-c3ccccc3)c(-c3ccccc3)c2C#N)cc1,102%
20,N#Cc1c(-c2cccc(Cl)c2)cc(-c2cccnc2)[nH]c1=O,71.5%

row,SMILES,growth
1,COc1cc(-c2cc(-c3ccc(Nc4nc(Nc5ccc(Cl)cc5)nc(Nc5ccc(Cl)cc5)n4)cc3)no2)cc(OC)c1OC,-5.88% (active)
2,CN1CCN(c2ccc(NC3=CC(=O)c4ncncc4C3=O)cc2)CC1,3.21% (active)
3,C=C1C(=O)O[C@H]2[C@H]1CC/C(COC(=O)NCc1ccc(Cn3c(=O)sn(-c4ccc(I)cc4)c3=O)cc1)=C\CC[C@@]1(C)O[C@@H]21,-14.3% (active)
4,COc1cc2c(c(OC)c1OC)C(=O)CC(c1cccc(C(=O)Nc3ccccc3Br)c1)O2 (stereo not given),68.9%
5,Cc1nc2ccccc2c(/C=C/c2ccc(F)cc2)c1C(=O)/C=C/c1ccccc1,7.91% (active)
6,C=C1C(=O)O[C@H]2[C@H]1CC/C(COC(=O)C(=O)c1c[nH]c3ccc(Cl)cc13)=C\CC[C@@]1(C)O[C@@H]21,-41.3% (active)
7,Cc1cccc(NC(=O)N/C(N)=N/c2nc3ccccc3s2)c1,21.4%
8,O=C1NC(=O)C(c2coc3cc(Br)ccc23)=C1c1c[nH]c2ccccc12,29.1%
9,COc1ccc(C(O)c2cc3c(N)c(C(=O)Nc4cccc5ccccc45)sc3nc2C)cc1 (stereo not given),13.2%
10,Nc1nc2ccccc2c2c(=O)c3cc(Cl)ccc3sc12,101%
11,CC(C)c1ccc2c(c1)CC[C@H]1[C@](C)(C(=O)OCC#CCN3CCCC3)CCC[C@]21C,6.39% (active)
12,Cn1c2ccccc2c2c3c(c4c5cc(Br)ccc5n(C)c4c21)C(=O)N(O)C3=O,-22.2% (active)
13,C=C(C)[C@@H]1CC[C@]2(C(=O)Nc3ccccn3)CC[C@]3(C)[C@H](CC[C@@H]4[C@@]5(C)CCCNC(C)(C)[C@@H]5CC[C@]43C)[C@@H]12,9.61% (active)
14,COc1ccccc1S(=O)(=O)Nc1ccc2c3c(cc(CCC(=O)NCCCCNc4cccc5c4C(=O)N(C4CCC(=O)NC4=O)C5=O)cc13)C(=O)N2C (stereo not given),-0.604% (active)
15,N#Cc1ccccc1-c1ccc(CN2C(=O)S/C(=C\c3ccc(Br)cc3)C2=O)cc1,100%
16,CN(C)c1ccc(CNCCO)cc1,88.4%
17,COc1cc(Cc2cc(-c3ccccc3)nn(Cc3ccccc3)c2=O)cc(OC)c1OC,34.8%
18,CCCC(O)Cn1ncc(C(=O)OCC)c1NC(=O)NCc1cccc(C(F)(F)F)c1 (stereo not given),5.39% (active)
19,Cc1ccc(Cc2cnc(NC(=O)/C=C/c3ccc(C)o3)s2)cc1,27.8%
20,O=[N+]([O-])c1ccccc1Nc1ccc2ccccc2c1,92.3%

# From PubChem BioAssay (NCI)
